# For some assays here: Measured potencies and affinities stand elsewhere.
# Legend:
# Parameters in all cases: scale not given: direction of the effect not stated beside the values
# [1] = biological target: Protein translocase subunit SecA (Escherichia coli (strain K12)) (UniProt P10408); test: Assay to Identify E. coli SecA ATPase Inhibitors; format: functional; settings: 30 µM
# [2] = biological target: T1, Ubiquitin-activating enzyme e1, putative (Leishmania donovani (strain BPK282A1)) (UniProt E9BSI1); test: Leishmania donovani Ubiquitin Activating Enzyme (LdE1); format: functional; settings: 30 µM
# T1 sequence (whole entry): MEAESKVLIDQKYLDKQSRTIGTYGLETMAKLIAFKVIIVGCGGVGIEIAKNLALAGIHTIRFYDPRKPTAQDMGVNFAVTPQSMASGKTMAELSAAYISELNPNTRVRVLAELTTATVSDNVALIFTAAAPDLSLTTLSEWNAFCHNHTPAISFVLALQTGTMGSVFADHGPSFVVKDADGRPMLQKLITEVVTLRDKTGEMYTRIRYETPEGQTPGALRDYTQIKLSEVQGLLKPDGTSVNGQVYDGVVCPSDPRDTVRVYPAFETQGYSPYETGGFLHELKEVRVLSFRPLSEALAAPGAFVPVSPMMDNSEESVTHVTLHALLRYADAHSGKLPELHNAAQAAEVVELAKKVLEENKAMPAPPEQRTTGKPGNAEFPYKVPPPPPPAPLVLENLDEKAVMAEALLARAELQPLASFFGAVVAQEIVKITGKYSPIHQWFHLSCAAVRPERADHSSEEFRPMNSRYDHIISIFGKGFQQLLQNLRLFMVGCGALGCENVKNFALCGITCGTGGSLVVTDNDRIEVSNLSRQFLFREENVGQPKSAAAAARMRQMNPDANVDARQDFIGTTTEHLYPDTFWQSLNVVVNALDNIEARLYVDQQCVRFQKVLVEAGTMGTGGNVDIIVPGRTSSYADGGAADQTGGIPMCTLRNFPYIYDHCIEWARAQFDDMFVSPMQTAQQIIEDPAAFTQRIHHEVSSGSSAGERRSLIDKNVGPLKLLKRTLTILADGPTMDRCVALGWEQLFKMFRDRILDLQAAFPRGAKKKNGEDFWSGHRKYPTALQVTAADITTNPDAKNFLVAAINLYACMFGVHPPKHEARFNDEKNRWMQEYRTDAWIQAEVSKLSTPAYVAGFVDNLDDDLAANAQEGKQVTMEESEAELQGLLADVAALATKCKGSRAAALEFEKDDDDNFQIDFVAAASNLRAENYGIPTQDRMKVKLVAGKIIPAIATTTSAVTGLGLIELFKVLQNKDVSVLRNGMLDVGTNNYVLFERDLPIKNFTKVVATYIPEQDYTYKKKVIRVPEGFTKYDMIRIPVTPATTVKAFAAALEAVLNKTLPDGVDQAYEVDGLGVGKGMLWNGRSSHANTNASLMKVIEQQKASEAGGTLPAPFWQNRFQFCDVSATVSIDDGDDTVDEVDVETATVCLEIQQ
# [3] = biological target: AMP-activated protein kinase, AMPK (Homo sapiens) (UniProt P54646+O43741+P54619+Q9UGJ0+Q9Y478+Q13131+Q9UGI9); test: AMP-dependent Kinase enzyme assay. An in vitro enzyme assay that detects ADP turnover that is directly proportional to AMPK activity. This uses naive AMPK that is activated during the assay with MK-8722; format: functional; settings: 30 µM
# [4] = biological target: Sialic acid-binding Ig-like lectin 9 (Homo sapiens) (UniProt Q9Y336); test: Hs-Siglec9 ALPHAscreen SOP 20170721; settings: 10 µM
# Sequence of Sialic acid-binding Ig-like lectin 9 (Homo sapiens) (Q9Y336 whole entry): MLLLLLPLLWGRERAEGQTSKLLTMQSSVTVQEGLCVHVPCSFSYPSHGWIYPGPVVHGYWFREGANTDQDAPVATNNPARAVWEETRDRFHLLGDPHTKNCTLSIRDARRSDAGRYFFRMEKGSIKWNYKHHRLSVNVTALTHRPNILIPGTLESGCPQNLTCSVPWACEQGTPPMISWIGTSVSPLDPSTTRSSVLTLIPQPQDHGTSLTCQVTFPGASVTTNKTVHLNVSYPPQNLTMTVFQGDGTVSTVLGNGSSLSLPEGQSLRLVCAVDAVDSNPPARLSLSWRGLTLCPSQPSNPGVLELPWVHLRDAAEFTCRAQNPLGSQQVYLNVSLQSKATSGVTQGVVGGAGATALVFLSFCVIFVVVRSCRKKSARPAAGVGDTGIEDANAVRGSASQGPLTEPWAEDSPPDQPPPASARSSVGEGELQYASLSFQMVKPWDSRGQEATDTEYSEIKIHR
# [5] = tested on: Trypanosoma cruzi; test: Trypanosoma cruzi phosphomannomutase and mannose-1-phosphate guanylyltransferase assay; format: functional; settings: 10 µM
# [6] = biological target: T2, Arginase-2, mitochondrial (Homo sapiens) (UniProt P78540); test: in vitro enzyme assay to detect the production of urea directly proportional to the activity of Arginase II; format: functional; settings: 33.3 µM; note: in the data most compounds retested in dose-response had high values
# T2 sequence (whole entry): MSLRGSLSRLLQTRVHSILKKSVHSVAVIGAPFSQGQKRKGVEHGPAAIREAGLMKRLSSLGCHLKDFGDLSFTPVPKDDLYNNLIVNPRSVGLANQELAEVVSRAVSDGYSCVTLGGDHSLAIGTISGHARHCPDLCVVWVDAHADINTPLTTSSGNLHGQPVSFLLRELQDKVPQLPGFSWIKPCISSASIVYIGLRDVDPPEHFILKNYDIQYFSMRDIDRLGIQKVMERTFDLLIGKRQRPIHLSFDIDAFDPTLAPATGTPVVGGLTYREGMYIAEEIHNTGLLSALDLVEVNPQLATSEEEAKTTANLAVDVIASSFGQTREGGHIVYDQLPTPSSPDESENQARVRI
# [7] = biological target: T3, Proteasome subunit beta (Trypanosoma cruzi) (UniProt O96673); test: Trypanosoma cruzi proteasome chymotrypsin-like activity (TcProtChymo) assay.; note: in the data most compounds retested in dose-response had high values; format: functional; settings: 9.37 µM
# T3 sequence (whole entry): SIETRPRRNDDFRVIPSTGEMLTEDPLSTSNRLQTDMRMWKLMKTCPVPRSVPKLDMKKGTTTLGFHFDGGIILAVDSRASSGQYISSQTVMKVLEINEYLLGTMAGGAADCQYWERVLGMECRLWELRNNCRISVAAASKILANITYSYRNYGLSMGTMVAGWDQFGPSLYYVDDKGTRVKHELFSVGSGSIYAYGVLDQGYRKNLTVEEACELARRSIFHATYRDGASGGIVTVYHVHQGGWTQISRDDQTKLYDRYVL
# [8] = organism: Homo sapiens; test: To identify inhibition of the IFN signalling (Jak-Stat) pathway via expression of an eGFP reporter gene under the control of an IFN-stimulated response element (ISRE) containing MxA promoter.; format: functional; settings: 30 µM
# [9] = biological target: T4, Tyrosyl-tRNA synthetase, putative (Trypanosoma cruzi (strain CL Brener)) (UniProt Q4DSP6); test: Trypanosoma cruzi tyrosyl tRNA synthetase (TcYRS) _High Tyrosine SOP; format: functional; settings: 30 µM; note: in the data most compounds retested in dose-response had high values
# T4 sequence (whole entry): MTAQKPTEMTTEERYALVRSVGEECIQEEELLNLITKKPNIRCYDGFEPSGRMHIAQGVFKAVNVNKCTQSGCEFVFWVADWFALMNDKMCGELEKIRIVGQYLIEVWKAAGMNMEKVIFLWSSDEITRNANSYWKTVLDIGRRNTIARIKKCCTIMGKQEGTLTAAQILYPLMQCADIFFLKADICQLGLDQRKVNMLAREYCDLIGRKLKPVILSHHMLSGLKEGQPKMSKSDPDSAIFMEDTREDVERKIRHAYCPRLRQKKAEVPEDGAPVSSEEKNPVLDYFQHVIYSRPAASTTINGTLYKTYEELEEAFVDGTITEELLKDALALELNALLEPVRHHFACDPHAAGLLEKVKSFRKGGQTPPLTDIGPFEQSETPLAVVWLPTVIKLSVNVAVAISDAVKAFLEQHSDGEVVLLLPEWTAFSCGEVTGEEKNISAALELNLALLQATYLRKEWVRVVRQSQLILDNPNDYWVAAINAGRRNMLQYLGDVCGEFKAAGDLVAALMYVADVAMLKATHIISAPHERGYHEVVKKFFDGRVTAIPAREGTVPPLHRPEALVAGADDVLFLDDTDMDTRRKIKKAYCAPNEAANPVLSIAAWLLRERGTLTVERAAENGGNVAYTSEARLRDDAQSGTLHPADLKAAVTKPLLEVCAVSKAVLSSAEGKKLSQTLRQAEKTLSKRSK
# [10] = biological target: T4, Tyrosyl-tRNA synthetase, putative (Trypanosoma cruzi (strain CL Brener)); test: Trypanosoma cruzi tyrosyl tRNA synthetase (TcYRS) SOP; format: functional; settings: 30 µM
# [11] = biological target: Chromo domain-containing protein 1 (Saccharomyces cerevisiae (strain ATCC 204508 / S288c) (Baker's yeast)) (UniProt P32657); test: ScCHD-1 Enzyme Inhibition Assay; format: functional; settings: 30 µM; note: in the data most compounds retested in dose-response had high values
# Sequence of Chromo domain-containing protein 1 (Saccharomyces cerevisiae (strain ATCC 204508 / S288c) (Baker's yeast)) (P32657 whole entry, the tested form may be a part): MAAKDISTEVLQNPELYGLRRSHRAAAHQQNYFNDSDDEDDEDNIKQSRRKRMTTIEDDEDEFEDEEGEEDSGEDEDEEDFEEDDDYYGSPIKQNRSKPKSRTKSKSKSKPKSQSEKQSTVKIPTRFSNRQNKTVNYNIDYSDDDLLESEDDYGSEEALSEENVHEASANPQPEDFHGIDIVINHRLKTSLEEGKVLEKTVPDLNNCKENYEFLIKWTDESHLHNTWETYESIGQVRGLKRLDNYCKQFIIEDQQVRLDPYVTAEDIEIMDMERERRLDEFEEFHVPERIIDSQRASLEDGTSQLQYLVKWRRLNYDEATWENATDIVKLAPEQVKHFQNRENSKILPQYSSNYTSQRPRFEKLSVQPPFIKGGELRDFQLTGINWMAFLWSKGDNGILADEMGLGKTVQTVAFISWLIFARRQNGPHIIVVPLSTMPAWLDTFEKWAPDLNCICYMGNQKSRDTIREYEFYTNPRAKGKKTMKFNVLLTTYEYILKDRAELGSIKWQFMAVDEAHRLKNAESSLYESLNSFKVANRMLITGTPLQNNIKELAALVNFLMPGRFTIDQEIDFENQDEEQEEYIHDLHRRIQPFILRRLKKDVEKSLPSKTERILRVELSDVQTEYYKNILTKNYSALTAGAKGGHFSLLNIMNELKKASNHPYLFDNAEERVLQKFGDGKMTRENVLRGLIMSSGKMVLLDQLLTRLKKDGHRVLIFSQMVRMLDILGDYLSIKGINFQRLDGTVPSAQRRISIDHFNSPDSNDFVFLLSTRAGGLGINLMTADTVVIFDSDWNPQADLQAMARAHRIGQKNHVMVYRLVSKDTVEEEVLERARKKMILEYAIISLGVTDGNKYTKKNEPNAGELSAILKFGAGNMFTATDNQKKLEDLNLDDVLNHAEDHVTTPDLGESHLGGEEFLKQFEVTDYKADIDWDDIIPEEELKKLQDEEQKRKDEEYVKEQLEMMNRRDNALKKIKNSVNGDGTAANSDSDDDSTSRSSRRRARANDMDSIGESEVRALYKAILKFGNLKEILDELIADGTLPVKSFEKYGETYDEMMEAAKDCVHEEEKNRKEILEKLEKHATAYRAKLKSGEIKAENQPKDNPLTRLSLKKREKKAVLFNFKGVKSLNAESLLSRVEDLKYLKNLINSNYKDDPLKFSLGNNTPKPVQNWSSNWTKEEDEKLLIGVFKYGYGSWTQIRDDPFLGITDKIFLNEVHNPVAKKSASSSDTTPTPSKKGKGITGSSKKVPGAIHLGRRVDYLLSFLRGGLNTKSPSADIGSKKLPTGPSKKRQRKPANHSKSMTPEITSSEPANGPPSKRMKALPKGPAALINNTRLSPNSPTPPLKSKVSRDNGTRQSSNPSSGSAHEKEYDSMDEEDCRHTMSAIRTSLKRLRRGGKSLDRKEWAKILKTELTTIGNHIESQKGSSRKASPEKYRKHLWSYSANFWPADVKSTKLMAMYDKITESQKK
# Sequence of Protein translocase subunit SecA (Escherichia coli (strain K12)) (P10408 whole entry): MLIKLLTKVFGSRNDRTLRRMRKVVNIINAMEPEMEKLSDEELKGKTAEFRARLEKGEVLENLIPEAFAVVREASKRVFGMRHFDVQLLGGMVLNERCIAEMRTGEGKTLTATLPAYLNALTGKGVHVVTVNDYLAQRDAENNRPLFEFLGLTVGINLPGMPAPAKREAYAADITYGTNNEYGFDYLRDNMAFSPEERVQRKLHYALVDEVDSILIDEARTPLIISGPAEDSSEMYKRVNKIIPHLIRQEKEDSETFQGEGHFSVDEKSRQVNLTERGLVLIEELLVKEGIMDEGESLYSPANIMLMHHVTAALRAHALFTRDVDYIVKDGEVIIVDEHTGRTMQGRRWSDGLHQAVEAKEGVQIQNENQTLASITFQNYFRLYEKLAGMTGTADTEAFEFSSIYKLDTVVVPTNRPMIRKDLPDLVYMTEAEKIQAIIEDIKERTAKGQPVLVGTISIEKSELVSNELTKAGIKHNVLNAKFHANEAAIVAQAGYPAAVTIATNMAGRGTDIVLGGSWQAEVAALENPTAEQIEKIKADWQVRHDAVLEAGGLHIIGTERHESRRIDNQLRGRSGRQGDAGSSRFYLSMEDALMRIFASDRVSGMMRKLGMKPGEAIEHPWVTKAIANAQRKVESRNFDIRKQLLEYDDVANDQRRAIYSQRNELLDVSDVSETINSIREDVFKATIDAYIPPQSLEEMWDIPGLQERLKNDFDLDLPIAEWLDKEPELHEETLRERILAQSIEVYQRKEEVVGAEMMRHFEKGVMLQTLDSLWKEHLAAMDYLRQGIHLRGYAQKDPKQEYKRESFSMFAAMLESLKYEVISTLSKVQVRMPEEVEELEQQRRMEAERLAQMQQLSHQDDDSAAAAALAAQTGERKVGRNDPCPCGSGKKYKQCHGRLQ
SMILES,Percent Effect [1] [%],Percent Effect [2] [%],Percent Effect [3] [%],Percent Effect [4] [%],Percent Effect [5] [%],Percent Effect [6] [%],Percent Effect [7] [%],Percent Effect [8] [%],Percent Effect [9] [%],Percent Effect [10] [%],Percent Effect [11] [%]
CC1CCN(CCCNS(=O)(=O)c2cccc(F)c2)CC1,-4.57,7.79,0.601,5.46,-2.46,-13.8,0.166,-11.1,5.38,13.6,-2.91
CC(=O)Nc1nc(C2CCN(C(C)=O)CC2)cs1,0.424,8,6.04,-0.593,-4.33,0.699,11.2,4.06,6.38,6.41,-3.5
CCc1noc(C(C)N(C)CC(=O)Nc2ccc(C)cc2)n1 (configuration not stated),-4.41,0,2.85,1.79,-2.55,-0.455,-0.887,-0.282,-1.07,-2.5,2.11
N#Cc1cccnc1NCCNC(=O)N1CCCC(C(F)(F)F)C1 (configuration not stated),-0.35,10.8,-2.73,11.1,4.83,13.3,19,23.4,4.76,19.5,-4.05
Cc1cc2cc(C(=O)N[C@@H]3CC[C@@H](N4CCOCC4)[C@@H]3O)ccc2o1,1.28,17.6,5.33,-5.41,2.57,-0.232,13.4,29.4,5.38,3.9,-10.2
Cn1ccnc1CN1CC[C@@H](NS(C)(=O)=O)[C@@H]1Cc1cccnc1,-2.5,8.11,-0.0396,-7.99,-6.35,-2.23,18.6,11.3,2.16,10.3,-5.81
O=C(Cn1nc(-c2ccc(F)cc2)oc1=O)NCc1ccc(F)cc1,0.533,10.5,-7.15,-1.53,-7.52,-6.9,13.4,21,0.49,7.32,-14.3
CC(=O)NCC(=O)N1CC[C@H](OCC2CC2)[C@@H]1Cc1cccnc1,-0.669,5.33,-3.45,5.96,-2.51,-50,5.47,1.5,1.04,-47.5,-0.336
CC(C)(C)c1nc(CN2CCC(c3nc4cc(Cl)ccc4o3)CC2)no1,0.762,13.5,3.19,22.6,7.92,4.76,7.76,10.2,2.65,0,-5.62
CSc1ccc(C(CNC(=O)C2CC2)N2CCc3sccc3C2)cc1 (configuration not stated),-3.4,5.26,1.69,-0.599,0.876,-2.37,16,9.34,8.51,15.6,4.76
CNc1cccc(C2CCCN(C(=O)c3ccncc3)C2)n1 (configuration not stated),-4.49,6.76,12.2,0.305,4.74,-0.232,8.27,-2.26,6.45,11.7,-14.3
Cc1cc(N2CCN(Cc3ccc(C)o3)CC2)cc(C)n1,-4.6,5.33,-0.471,15,1.46,2.08,20.2,2.05,8.2,16.1,-6.19
CC(C)c1nc(N2CC(N3CCCCC3C)C2)c2cnn(C)c2n1 (configuration not stated),-7.05,-2.74,-1.43,-2.38,-7.14,-2,4.54,4.43,-3.12,8.64,-2.78
O=C(COc1ccc(C(F)(F)F)cc1)NS(=O)(=O)c1cccnc1,-0.269,0,4.15,-3.63,-1.5,0.383,3.84,-6.19,-1.47,-4.88,4.47
CC(C)c1n[nH]c(C2CN(C(=O)C3=COCC3)CCO2)n1 (configuration not stated),-3.67,2.63,1.65,11.9,0.0934,5.4,-5.33,-8.69,2.46,3.7,10.5
O=C(Cc1cccs1)N1C[C@@H]2COC[C@]2(COc2cccnc2)C1,-2.91,8.11,-0.523,-5.15,7.62,-1.25,8.2,-12.3,7.92,11,-1.81
CC(=O)N1[C@H](Cn2cncn2)C[C@@H]2CN(c3ccc(C)nn3)CC[C@@H]21,-0.849,2.6,1.33,0.483,3.83,0,9.98,-9.62,-1.07,1.24,-3.45
Cc1nc(CNC(=O)Cn2nc(-c3ccc(F)cc3)oc2=O)cs1,-2.4,15.8,10.4,6.52,-1.32,-4.21,3.17,8.37,7.35,12.2,-5.84
Cc1cc(NC(=O)CN2CCc3nn(C)c(=O)cc3C2)on1,-3.81,6.94,-63.3,-0.594,-1.46,7.06,13.9,0.181,-6.32,-5.13,-4.24
Cc1cc(F)ccc1OC1(C(=O)O)CCN(Cc2cccnc2N)CC1,-6.33,5.33,-1.53,2.08,-3.02,-0.521,5.93,0.568,6.01,11.1,1.09
O=C(NCCCOCC1CCCO1)c1cccnc1N1CCCC1 (configuration not stated),-2.67,5.41,4.06,-10.2,-2.93,0.833,14.3,-4.98,9.9,-3.66,6.21
CCC1=N[C@@]2(CC[C@@H]3CN(C(=O)NCC(C)C)C[C@@H]32)C(=O)N1CC(C)C,-3.96,8,0.0094,5.84,4.25,-55,12.8,2.46,8.33,10,-6.18

# Reference: ChEMBL document CHEMBL3988442, “University of Dundee, Small-Polar-MMV Screening Library” (2021)
